Assay results reported in publication PMC7862700, “An all-to-all approach to the identification of sequence-specific readers for epigenetic DNA modifications on cytosine”.

Legend:
Experiment in all cases: DAPPL (digital affinity profiling via proximity ligation, sequencing); 10 mM Tris-HCl pH 7.5, 50 mM NaCl, 1 mM DTT, 4% glycerol, room temperature, 30 min; GST-TFs on glutathione beads, 16-mer random dsDNA library, 0.1% formaldehyde crosslink after washing; high values mean tight binding
Settings in all cases: protein: recombinant; tags: N-terminal GST; dsDNA, one strand shown
[1] = target: T1, FLI1 (Homo sapiens, UniProt Q01543 1-452)
T1 sequence: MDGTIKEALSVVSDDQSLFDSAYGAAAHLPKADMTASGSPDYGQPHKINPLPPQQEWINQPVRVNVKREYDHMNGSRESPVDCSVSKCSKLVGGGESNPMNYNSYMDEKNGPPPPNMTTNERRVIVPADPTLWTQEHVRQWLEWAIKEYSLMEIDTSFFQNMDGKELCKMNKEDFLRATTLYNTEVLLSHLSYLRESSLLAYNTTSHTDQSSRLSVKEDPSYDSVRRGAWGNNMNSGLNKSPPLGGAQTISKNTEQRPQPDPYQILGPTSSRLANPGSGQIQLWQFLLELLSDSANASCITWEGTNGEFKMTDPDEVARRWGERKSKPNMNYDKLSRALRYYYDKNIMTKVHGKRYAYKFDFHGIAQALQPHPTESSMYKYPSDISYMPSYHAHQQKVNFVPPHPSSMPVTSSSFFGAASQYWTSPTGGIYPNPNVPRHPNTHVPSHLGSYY
Method in brief: (§1)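 Binding signal is defined as a hexamer's read frequency for one factor over its frequency for the tag-only sample. To obtain reads, GST-fused human transcription factors were expressed in yeast, captured on glutathione beads, barcoded with DNA and pooled with that sample. Pools met 200 nmole of a 16-mer random double-stranded DNA library in Tris/NaCl/DTT/glycerol buffer for 30 min at room temperature before washing, 0.1% formaldehyde crosslinking, proximity ligation (BsaI/T4 ligase, 1 h, 37 °C), PCR and Illumina NextSeq500 sequencing.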

[2] = target: T2, ELK1 (Homo sapiens, UniProt P19419 1-428)
T2 sequence: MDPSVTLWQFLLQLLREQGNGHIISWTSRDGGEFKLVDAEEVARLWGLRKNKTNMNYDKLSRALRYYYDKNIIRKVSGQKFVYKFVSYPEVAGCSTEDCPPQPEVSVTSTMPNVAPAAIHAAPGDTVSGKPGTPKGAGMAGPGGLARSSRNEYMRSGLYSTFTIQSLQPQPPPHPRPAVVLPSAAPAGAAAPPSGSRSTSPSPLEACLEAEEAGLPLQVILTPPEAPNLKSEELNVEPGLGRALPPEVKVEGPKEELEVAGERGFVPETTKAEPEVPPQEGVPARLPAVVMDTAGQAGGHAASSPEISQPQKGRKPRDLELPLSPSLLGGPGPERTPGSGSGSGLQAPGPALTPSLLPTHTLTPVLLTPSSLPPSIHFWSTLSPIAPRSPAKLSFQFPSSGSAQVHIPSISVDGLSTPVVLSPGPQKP
Method in brief: as §1

[3] = target: T3, GABPA (Homo sapiens, UniProt Q06546 1-454)
T3 sequence: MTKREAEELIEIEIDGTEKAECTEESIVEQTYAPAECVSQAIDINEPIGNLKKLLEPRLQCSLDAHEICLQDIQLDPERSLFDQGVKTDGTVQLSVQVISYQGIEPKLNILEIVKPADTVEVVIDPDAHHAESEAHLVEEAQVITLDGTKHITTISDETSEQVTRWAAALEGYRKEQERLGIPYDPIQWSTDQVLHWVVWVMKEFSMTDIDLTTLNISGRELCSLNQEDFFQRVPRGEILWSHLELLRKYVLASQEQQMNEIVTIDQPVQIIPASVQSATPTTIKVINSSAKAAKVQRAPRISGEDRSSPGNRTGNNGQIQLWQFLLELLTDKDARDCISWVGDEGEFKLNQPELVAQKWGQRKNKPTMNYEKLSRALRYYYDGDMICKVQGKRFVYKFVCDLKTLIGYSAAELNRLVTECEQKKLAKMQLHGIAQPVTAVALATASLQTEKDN
Method in brief: as §1

[4] = target: T4, ERG (Homo sapiens, UniProt P11308 1-479)
T4 sequence: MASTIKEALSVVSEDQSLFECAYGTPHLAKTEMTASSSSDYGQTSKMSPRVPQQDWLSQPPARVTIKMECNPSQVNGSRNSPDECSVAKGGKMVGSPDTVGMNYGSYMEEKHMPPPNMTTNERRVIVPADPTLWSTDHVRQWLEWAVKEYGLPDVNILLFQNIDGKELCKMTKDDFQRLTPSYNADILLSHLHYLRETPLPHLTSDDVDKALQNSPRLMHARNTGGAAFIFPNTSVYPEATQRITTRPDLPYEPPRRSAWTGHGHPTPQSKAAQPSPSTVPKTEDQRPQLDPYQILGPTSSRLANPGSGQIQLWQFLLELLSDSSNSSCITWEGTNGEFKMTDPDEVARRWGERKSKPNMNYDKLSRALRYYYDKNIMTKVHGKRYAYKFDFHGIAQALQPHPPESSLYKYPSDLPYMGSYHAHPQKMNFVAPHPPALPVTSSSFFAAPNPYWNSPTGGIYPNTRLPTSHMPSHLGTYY
Method in brief: as §1

[5] = target: ELF1 (Homo sapiens, UniProt P32519 1-619)
Method in brief: as §1

[6] = target: T5, EHF (Homo sapiens, UniProt Q9NZC4 1-300)
T5 sequence: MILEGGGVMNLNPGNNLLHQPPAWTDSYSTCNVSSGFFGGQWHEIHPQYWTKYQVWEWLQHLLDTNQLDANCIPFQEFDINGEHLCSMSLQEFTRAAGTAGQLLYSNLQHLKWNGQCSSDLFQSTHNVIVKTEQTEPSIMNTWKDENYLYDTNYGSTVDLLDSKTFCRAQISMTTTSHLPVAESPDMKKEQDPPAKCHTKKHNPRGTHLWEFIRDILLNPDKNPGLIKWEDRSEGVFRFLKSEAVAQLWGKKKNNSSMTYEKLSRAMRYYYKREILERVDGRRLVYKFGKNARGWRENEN
Method in brief: as §1

[7] = target: SPI1 (Homo sapiens, UniProt P17947 1-270)
Method in brief: as §1

[8] = target: SPIB (Homo sapiens, UniProt Q01892 1-262)
Method in brief: as §1

[9] = target: T6, ELK3 (Homo sapiens, UniProt P41970 1-407)
T6 sequence: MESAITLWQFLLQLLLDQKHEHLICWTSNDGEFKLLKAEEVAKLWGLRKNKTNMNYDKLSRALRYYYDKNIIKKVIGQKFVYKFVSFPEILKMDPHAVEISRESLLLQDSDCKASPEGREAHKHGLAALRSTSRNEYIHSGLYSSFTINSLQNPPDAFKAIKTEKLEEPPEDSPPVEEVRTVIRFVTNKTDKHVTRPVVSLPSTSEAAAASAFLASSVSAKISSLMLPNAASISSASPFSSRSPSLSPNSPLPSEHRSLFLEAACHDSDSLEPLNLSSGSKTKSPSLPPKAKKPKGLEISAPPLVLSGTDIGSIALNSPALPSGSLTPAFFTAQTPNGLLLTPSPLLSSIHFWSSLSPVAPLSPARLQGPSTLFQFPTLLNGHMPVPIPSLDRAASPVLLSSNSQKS
Method in brief: as §1

[10] = target: T7, FEV (Homo sapiens, UniProt Q99581 1-238)
T7 sequence: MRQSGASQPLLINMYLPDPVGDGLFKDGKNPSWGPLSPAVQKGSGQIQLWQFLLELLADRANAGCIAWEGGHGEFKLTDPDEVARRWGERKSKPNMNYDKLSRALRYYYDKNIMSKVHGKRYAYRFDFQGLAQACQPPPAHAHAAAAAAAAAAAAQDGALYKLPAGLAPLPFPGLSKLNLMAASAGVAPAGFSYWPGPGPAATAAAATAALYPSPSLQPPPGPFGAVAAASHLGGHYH
Method in brief: as §1

[11] = target: ETV5 (Homo sapiens, UniProt P41161 1-510)
Method in brief: as §1

[12] = target: ELF4 (Homo sapiens, UniProt Q99607 1-663)
Method in brief: as §1

[13] = target: ETV1 (Homo sapiens, UniProt P50549 1-477)
Method in brief: as §1

[14] = target: T8, ERF (Homo sapiens, UniProt P50548 1-548)
T8 sequence: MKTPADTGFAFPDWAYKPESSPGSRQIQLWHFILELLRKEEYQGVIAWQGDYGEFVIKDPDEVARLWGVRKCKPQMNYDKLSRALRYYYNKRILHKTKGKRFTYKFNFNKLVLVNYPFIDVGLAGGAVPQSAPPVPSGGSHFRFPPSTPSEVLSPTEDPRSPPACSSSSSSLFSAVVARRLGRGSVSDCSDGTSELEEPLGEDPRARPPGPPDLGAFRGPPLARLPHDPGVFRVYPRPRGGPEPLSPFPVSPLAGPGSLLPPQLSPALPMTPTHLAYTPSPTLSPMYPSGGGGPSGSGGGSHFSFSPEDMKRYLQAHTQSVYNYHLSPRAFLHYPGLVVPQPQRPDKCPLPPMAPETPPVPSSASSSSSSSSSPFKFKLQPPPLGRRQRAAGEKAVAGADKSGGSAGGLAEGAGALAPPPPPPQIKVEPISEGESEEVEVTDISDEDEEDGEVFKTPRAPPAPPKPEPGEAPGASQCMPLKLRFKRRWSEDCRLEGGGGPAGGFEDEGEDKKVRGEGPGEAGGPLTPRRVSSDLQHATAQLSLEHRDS
Method in brief: as §1

[15] = target: T9, ETV3L (Homo sapiens, UniProt Q6ZN32 1-361)
T9 sequence: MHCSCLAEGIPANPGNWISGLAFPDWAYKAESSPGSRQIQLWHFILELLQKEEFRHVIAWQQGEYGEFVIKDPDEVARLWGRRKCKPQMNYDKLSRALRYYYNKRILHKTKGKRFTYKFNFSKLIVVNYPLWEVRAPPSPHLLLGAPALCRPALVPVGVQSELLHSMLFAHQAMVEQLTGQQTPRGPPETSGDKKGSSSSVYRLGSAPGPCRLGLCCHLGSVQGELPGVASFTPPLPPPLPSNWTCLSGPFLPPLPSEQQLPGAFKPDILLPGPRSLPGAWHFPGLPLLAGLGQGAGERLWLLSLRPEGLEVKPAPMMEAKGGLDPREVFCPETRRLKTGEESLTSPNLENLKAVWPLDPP
Method in brief: as §1

[16] = target: T10, ETS2 (Homo sapiens, UniProt P15036 1-469)
T10 sequence: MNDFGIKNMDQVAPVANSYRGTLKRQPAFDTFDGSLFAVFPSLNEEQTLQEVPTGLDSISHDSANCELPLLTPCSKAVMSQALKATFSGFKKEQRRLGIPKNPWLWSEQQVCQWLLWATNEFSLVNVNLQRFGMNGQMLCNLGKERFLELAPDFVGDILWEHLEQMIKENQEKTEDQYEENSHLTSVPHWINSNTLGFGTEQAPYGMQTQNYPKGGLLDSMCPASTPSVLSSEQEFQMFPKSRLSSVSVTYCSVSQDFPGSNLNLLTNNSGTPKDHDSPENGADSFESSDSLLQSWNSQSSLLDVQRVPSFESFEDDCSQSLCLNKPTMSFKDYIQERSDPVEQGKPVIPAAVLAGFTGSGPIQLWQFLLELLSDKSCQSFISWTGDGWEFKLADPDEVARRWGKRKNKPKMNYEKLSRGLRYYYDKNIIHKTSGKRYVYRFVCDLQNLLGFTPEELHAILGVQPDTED
Method in brief: as §1

[17] = target: T11, SPDEF (Homo sapiens, UniProt O95238 1-335)
T11 sequence: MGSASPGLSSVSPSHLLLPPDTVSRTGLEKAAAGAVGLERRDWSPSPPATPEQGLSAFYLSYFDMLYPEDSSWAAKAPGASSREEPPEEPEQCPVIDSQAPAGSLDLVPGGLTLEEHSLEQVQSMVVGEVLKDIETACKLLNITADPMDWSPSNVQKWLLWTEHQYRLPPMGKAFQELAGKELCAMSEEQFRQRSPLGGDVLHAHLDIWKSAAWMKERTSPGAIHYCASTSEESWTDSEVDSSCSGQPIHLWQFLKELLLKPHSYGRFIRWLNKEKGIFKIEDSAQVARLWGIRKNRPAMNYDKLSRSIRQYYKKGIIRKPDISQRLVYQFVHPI
Method in brief: as §1

[18] = target: T12, ETV3 (Homo sapiens, UniProt P41162-2 1-143)
T12 sequence: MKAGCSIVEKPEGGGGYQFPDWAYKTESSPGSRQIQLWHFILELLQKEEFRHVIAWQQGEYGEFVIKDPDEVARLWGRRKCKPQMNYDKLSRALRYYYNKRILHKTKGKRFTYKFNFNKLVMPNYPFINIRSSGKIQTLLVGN
Method in brief: as §1

[19] = target: ETV6 (Homo sapiens, UniProt P41212 1-452)
Method in brief: as §1

ETV1, sequence (P50549 whole entry): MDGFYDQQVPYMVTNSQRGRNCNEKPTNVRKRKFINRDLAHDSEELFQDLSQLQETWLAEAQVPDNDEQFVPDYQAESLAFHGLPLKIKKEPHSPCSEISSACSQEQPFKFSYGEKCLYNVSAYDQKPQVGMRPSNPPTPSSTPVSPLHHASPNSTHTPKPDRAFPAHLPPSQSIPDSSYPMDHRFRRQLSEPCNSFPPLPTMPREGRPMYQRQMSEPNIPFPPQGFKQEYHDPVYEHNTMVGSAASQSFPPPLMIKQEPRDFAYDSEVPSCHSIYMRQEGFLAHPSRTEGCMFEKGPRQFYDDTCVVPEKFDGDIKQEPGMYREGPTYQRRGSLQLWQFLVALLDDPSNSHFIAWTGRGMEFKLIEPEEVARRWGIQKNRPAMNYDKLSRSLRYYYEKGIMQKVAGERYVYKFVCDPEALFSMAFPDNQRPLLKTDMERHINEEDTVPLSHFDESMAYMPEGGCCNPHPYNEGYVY
ELF1, sequence (P32519 whole entry): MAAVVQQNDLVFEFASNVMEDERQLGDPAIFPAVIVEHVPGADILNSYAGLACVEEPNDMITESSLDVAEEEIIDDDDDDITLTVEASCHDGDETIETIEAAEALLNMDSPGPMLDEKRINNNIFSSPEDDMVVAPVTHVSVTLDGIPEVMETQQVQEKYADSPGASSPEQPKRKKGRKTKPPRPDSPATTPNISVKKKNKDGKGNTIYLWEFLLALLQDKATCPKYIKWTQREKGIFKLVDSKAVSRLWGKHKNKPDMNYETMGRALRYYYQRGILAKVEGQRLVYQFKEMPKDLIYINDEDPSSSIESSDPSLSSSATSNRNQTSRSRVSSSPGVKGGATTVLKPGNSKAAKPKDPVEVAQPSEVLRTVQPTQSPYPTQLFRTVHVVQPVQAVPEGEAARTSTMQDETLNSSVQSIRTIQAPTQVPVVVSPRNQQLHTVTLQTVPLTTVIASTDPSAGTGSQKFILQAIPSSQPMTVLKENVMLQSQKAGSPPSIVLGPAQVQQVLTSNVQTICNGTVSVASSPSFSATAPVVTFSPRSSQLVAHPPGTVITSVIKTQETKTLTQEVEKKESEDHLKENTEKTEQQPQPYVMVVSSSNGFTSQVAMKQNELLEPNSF
ELF4, sequence (Q99607 whole entry): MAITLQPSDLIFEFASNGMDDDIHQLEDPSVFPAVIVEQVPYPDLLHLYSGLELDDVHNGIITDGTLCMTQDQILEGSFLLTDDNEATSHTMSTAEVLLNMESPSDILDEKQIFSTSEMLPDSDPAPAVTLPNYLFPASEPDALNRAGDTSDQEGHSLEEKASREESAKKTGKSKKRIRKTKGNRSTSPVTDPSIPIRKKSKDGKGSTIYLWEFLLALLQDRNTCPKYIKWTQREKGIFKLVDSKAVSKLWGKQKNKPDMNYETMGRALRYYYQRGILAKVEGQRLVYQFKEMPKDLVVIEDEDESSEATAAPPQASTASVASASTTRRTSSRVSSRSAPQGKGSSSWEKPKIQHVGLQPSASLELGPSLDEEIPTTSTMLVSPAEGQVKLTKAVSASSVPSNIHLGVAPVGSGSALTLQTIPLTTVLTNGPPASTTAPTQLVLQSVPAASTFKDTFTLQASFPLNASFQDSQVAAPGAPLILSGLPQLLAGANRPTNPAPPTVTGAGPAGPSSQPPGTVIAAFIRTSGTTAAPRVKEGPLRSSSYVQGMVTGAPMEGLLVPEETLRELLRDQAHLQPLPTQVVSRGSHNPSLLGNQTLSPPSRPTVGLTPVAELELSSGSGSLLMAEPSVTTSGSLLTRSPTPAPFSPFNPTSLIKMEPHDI
ETV5, sequence (P41161 whole entry): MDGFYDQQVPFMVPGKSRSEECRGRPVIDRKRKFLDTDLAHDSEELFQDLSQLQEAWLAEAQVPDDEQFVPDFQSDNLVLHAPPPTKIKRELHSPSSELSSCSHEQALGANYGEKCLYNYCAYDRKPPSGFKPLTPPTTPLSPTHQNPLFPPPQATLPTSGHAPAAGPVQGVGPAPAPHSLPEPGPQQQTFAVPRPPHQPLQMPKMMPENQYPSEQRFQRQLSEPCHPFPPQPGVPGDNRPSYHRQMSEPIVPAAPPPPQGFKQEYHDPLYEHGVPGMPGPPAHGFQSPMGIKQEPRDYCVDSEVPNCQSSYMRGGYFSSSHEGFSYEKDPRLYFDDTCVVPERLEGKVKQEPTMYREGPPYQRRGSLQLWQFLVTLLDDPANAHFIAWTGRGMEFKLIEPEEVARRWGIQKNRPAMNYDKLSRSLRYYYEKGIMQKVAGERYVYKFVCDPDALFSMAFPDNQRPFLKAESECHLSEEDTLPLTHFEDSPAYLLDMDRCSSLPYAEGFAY
SPIB, sequence (Q01892 whole entry): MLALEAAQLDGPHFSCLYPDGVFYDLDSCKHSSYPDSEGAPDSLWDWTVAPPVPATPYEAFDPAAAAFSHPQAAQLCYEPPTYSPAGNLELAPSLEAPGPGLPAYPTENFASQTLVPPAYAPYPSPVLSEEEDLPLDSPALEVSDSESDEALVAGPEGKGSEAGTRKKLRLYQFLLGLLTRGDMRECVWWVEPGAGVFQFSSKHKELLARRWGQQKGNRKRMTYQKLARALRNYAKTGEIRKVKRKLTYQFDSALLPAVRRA
ETV6, sequence (P41212 whole entry): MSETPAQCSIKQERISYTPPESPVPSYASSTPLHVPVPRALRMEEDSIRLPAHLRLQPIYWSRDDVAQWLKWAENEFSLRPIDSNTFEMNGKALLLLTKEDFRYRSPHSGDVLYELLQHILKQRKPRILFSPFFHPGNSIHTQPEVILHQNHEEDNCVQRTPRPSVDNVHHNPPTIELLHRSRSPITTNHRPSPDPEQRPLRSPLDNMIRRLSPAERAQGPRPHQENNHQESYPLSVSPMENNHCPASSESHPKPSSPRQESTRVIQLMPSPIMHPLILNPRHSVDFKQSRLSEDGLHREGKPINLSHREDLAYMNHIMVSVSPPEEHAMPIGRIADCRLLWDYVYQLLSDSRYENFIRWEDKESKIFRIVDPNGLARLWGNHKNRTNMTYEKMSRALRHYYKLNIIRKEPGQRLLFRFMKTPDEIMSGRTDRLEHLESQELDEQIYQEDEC

## ACCGCA
[1]
  binding signal: 1.17 fold enrichment (6-mer frequency, TF over GST control)
[2]
  binding signal: 1.14 fold enrichment (6-mer frequency, TF over GST control)
[3]
  binding signal: 1.16 fold enrichment (6-mer frequency, TF over GST control)
[4]
  binding signal: 1.11 fold enrichment (6-mer frequency, TF over GST control)
[5]
  binding signal: 1.15 fold enrichment (6-mer frequency, TF over GST control)
[6]
  binding signal: 1.23 fold enrichment (6-mer frequency, TF over GST control)
[7]
  binding signal: 1.2 fold enrichment (6-mer frequency, TF over GST control)
[8]
  binding signal: 1.16 fold enrichment (6-mer frequency, TF over GST control)
[9]
  binding signal: 1.19 fold enrichment (6-mer frequency, TF over GST control)
[10]
  binding signal: 1.17 fold enrichment (6-mer frequency, TF over GST control)
[11]
  binding signal: 1.13 fold enrichment (6-mer frequency, TF over GST control)
[12]
  binding signal: 1.15 fold enrichment (6-mer frequency, TF over GST control)
[13]
  binding signal: 1.17 fold enrichment (6-mer frequency, TF over GST control)
[14]
  binding signal: 1.11 fold enrichment (6-mer frequency, TF over GST control)
[15]
  binding signal: 1.12 fold enrichment (6-mer frequency, TF over GST control)
[16]
  binding signal: 1.18 fold enrichment (6-mer frequency, TF over GST control)
[17]
  binding signal: 1.13 fold enrichment (6-mer frequency, TF over GST control)
[18]
  binding signal: 1.09 fold enrichment (6-mer frequency, TF over GST control)
[19]
  binding signal: 1.15 fold enrichment (6-mer frequency, TF over GST control)
